High-throughput results as filed in PubChem.
A selection: hits, their analogues and other compounds. The true share with any hit is near 3.2%.
Marburg entry inh: inhibitors of Marburg virus binding or cell entry. Marburg virus pseudotyped entry inhibition, cell reporter. Potency, µM (titrated, usually from 37.8 µM), for inactives: at the highest dose activity change, negative = inhibition, usual class: inhibitors. 1.8% of 300,000 active. AID 540276; calls by dose curve; tested in HEK293 cells
FMDV inh: antivirals against foot and mouth disease virus. Potency, µM (titrated, usually from 57.9 µM), inactives show at the highest dose activity change, negative = inhibition, usual class: inhibitors. AID 1159524. 1.2% of 410,000 active. FMDV antiviral cell-based qHTS; calls by dose curve; tested in HEK293T cells; also: read-out not given here; nearly all actives have a fitted effect of over 45% in size
LASV entry inh: Lassa virus entry inhibition; Lassa virus pseudotype entry inhibition, cell reporter; Potency, µM (titrated, usually from 37.9 µM), without a hit: at the top dose activity change, negative = inhibition, usual class: inhibitors; 1.2% of 300,000 active; calls by dose curve; tested in HEK293 cells; also: nearly all actives have a fitted effect of over 50% in size
Vaccinia Venus: vaccinia inhibition (Venus reporter); Potency, µM (doses to about 36.5 µM), for inactives: at the highest dose activity change, negative = inhibition, hits mostly inhibitors; 0.46% of 330,000 active; AID 720580; Vaccinia virus Venus reporter expression, fluorescence; calls by dose curve; tested in A549 cells; also: nearly all actives have a fitted effect of over 30% in size
VACV mCherry inh: inhibitors of vaccinia virus infection (mCherry reporter signal) | Potency, µM (titrated, usually from 36.5 µM), inactives show top-dose activity change, negative = inhibition, hits mostly inhibitors | Vaccinia virus mCherry reporter infection, fluorescence | 0.63% of 310,000 active; calls by dose curve; tested in A549 cells; also: nearly all actives have a fitted effect of over 35% in size
Active calls of the source: *; i = inactive; ? = inconclusive; . = no result shown; [ ] = another dose, or the depositor's remark. % is scaled to controls: 0 for no effect and ±100 for the full control effect; potency is read from the fitted curve at half-maximal effect.

SMILES	Marburg entry inh	FMDV inh	LASV entry inh	Vaccinia Venus	VACV mCherry inh
O=C(COC(=O)c1ccccc1Cl)NC(=O)NCc1ccccc1	-1%	24%	8.2µM*	-17%	-5%
Cc1ncc2c(c1CNS(=O)(=O)N(C)C)CCN(C(=O)c1ccc(F)cc1Cl)C2	.	9%	.	-7%	-11%
COC(=O)N1C(=O)[C@](Cc2ccccc2)(c2ccccc2)N1C(=O)OC	.	?	.	10µM*	13µM*
CC(C)(C)c1ccc(C(=O)NCCOc2ccccc2F)cc1	?	35µM*	?	-19%	-12%
CCCCN(CC)CCNC(=O)c1cc2c(=O)[nH]c3ccc(C)cc3c2s1	5µM*	-27%	?	?	-21%
CCCCC1(CO)C(=O)N(c2ccccc2)N(c2ccccc2)C1=O	?	-19%	-21%[46.1 µM]	-10%	i
CC(=O)c1c(C)[nH]c(C(=O)Nc2nc(C)cs2)c1C	1.8µM*	-87%	2.2µM*	-1%	-5%
COc1ccc(/C=N/NC(=O)CCn2cnc(-c3ccccc3)c2-c2ccccc2)cc1	18µM*	?	2.3µM*	.	.
CN(c1ccc(C(=O)Nc2ccc(F)cc2F)cc1)S(=O)(=O)c1ccccc1	-27%	?	11µM*	-26%	-5%
Cc1ccc(C2c3[nH]c4ccccc4c3CCN2C(=O)CCc2ccccc2)cc1 (configuration not stated)	.	-5%	3.2µM*	-3%	-24%
NC(Cc1ccc(C(F)(F)F)cc1)c1csc(NC(=O)Nc2ccccc2)n1 (configuration not stated)	.	-24%	.	10µM*	?
Cc1c(Nc2ccc3nonc3c2[N+](=O)[O-])c(=O)n(-c2ccccc2)n1C	-5%[46.1 µM]	-13%	-19%	5%	10%
Cc1ccc(/C=C2\CCC(C3CCCC3)C2=O)cc1 (configuration not stated)	?	-5%	0%	-4%	-8%
CC(C)(O)C#Cc1ccc(CN2CCc3nnc(CCNC(=O)c4ccco4)n3CC2)cc1	.	10%	.	-1%	-10%
CCN(CCNC(=O)[C@H]1C=C(OC)C(=O)C[C@H](c2ccccc2)[C@@H]1C)C(C)=O	-18%[14.2 µM]	.	.	.	.
NNC(=O)CCN(Cc1ccco1)S(=O)(=O)c1ccc(Cl)cc1	.	-15%	.	.	.
O=C(NCc1nnc(SCc2ccc(F)cc2)n1-c1ccc(F)cc1)C12CC3CC(CC(C3)C1)C2	8.9µM*	-24%	?	?	?
CC(=O)c1c(C)[nH]c(C(=O)OCC(=O)Nc2cccc(S(=O)(=O)N3CCCC3)c2)c1C	?	14µM*	?	-24%	-6%
O=C(Nc1ccccc1)C12CC1/C(=N\O)c1ccccc1O2 (configuration not stated)	.	-7%	.	-12%	i
CCC(CC)C(=O)Nc1ccc2nc(SCC(=O)N3CCc4ccccc43)sc2c1	?	?	-13%[46.1 µM]	-6%	i
N#C/C(=C\c1ccc(-c2ccc(Cl)c(C(=O)O)c2)o1)c1nc2ccccc2[nH]1	10%[46.1 µM]	28%	-1%[46.1 µM]	8%	-8%
CC1CC(C)CN(CCOCCSc2ccc(Cl)cc2)C1 (configuration not stated)	7.1µM*	20%	?	-27%	i
COc1cc(NC(=O)c2cc3ccccc3o2)ccc1NC(=O)c1ccco1	8%[46.1 µM]	-2%	6%	-11%	-11%
N=c1c2c(-c3ccccc3)c(-c3ccccc3)n(Cc3ccco3)c2ncn1CCN1CCOCC1	10µM*	-2%	?	.	.
Oc1ccc(C=NNc2ccccn2)c(O)c1	?	11%	?	?	?
SMILES	Marburg entry inh	FMDV inh	LASV entry inh	Vaccinia Venus	VACV mCherry inh
CCOC(=O)CN1C(=O)NC(CCc2ccccc2)C(C(=O)OC)=C1C (configuration not stated)	-23%[14.2 µM]	.	?	.	.
C(=C\c1nc2ccccc2o1)/c1ccc2c(c1)OCO2	.	.	.	-18%	-17%
CC(C)OP(=O)(OC(C)C)C(Nc1ccc(C(=O)O)cc1)c1ccccc1 (configuration not stated)	.	-23%	.	.	.
Cc1nnc(NC(=O)CSc2ccccc2N)s1	.	31%	.	.	.
CC(C)NC(=O)[C@@H]1C[C@@H](Sc2nc3ccccc3[nH]2)CN1C1Cc2ccccc2C1	.	1%	.	-25%	?
COc1ccc(-c2cc(C(F)(F)F)nc(S(=O)(=O)CCCC(=O)Nc3cc(C)on3)n2)cc1OC	?	13µM*	?	-20%	-21%
